# A selection: hits, their analogues and other compounds. The true share with any hit is near 19%.
# DT40 TDP1 CPT – qHTS for Inhibitors of human tyrosyl-DNA phosphodiesterase 1 (TDP1): qHTS in cells in presence of CPT; chicken DT40 Tdp1-/-;hTDP1 cells + 20 nM CPT, ATP luminescence, 48 h; Potency, µM (doses to about 46.2 µM), without a hit: top-dose activity change, negative = growth inhibition, usual class: inhibitors; 420,000 compounds, 12% hits; AID 686979, 2013; also: potency is read from the fitted curve at half-maximal effect; nearly all actives have a fitted effect of over 55% in size
#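 Chicken DT40 Tdp1-/- cells stably complemented with human TDP1 were seeded at 400 cells/well in medium containing 20 nM camptothecin, exposed to pin-transferred compounds, and grown at 37 °C for at least 48 hr. Viability was read as ATP luminescence.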
# HT1080NT lethal – qHTS for induction of synthetic lethality in tumor cells producing 2HG: qHTS for the HT-1080-NT fibrosarcoma cell line. HT-1080-NT fibrosarcoma viability, CellTiter-Glo ATP luminescence, 48 h. 360,000 compounds, 1.6% hits. Potency, µM (top dose mostly 46.1 µM), for the others: at the top dose activity, negative = less viability, hits mostly cytotoxic;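 also: NT is the 2HG producing partner of a matched IDH1 knockdown line; potency is read from the fitted curve at half-maximal effect; 0% = DMSO-treated cells and -100% = media-only wells without cells; nearly all actives have a fitted effect of over 55% in size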
#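 HT-1080-NT; 750 cells/well; 5% FBS RPMI; 48 h compound, 37 degrees C; CellTiter-Glo luminescence; curve fitting and curve-class assignment.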
# IL-1B inflam inh – qHTS for Inhibitors of Inflammasome Signaling: IL-1-beta AlphaLISA Primary Screen. 360,000 compounds, 4.7% hits. THP-1 LPS/ATP IL-1B secretion, AlphaLISA, 16 h; active compounds read low. activity change, % at 57.5 µM; in the data active = activity change below about -50%; inconclusive = mostly about -30% to -49%
#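 Secreted IL-1B measured by AlphaLISA bead assay after 16 h compound exposure of THP-1 cells; compounds (final up to 57.5 uM) added 1 h before LPS (250 ng/mL) and ATP (1.25 mM) stimulation; lower signal means less secretion.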
# HT1080 IDH1KD tx – qHTS for induction of synthetic lethality in tumor cells producing 2HG: qHTS for the HT-1080-IDH1KD cell line | Potency, µM (top dose mostly 46.1 µM), without a hit: at the top dose activity, negative = toxicity, most hits filed as cytotoxic | 360,000 compounds, 2% hits | HT-1080 IDH1 knockdown viability, ATP luminescence, 48 h | AID 686971, 2013;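 also: potency is read from the fitted curve at half-maximal effect; 0% = DMSO wells and -100% = cell-free medium wells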
#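 % activity derives from luminescence (CellTiter-Glo), normalised to DMSO and no-cell wells. HT-1080-IDH1KD cells, 750/well, had 48 h compound exposure at 37 °C.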
# TDP1 cell noCPT – qHTS for Inhibitors of human tyrosyl-DNA phosphodiesterase 1 (TDP1): qHTS in cells in absence of CPT; DT40 Tdp1-/- hTDP1 cells, no CPT, ATP luminescence, 48 h; Potency, µM (highest dose often 46.2 µM), inactives show at the highest dose activity change, negative = growth inhibition, actives largely listed as inhibitors; 420,000 compounds, 15% hits; AID 686978, 2013; also: potency is read from the fitted curve at half-maximal effect; nearly all actives have a fitted effect of over 55% in size
#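 Cells were dispensed at 400 per well, compounds added by pin tool, plates incubated ≥48 hr at 37 °C, then CellTiter-Glo added for 30 min at room temperature before luminescence reading. Line: DT40 Tdp1-/- complemented with hTDP1; camptothecin omitted.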
# * = called active by the depositor; ? = inconclusive; . = no result shown; [ ] = remark or other dose. Unless noted, calls follow the shape of the dose curve; as a rule, active = well fitted curve in the direction sought with a large enough effect; inconclusive = small, poorly fitted or top-dose-only effect, or another doubt; inactive = no such curve, though single readings can be large; an effect the other way counts as inactive or inconclusive. Unless noted, % is scaled to controls: 0 for no effect and ±100 for the full control effect.
SMILES,DT40 TDP1 CPT,HT1080NT lethal,IL-1B inflam inh,HT1080 IDH1KD tx,TDP1 cell noCPT
COc1ccc(S(=O)(=O)N2CCC(C(=O)Nc3ccc(S(=O)(=O)N4CCCC4)cc3)CC2)cc1OC,?,-12%,-12,-6%,29µM*
CC(C)NC(=O)N(C)C[C@H]1Oc2ccc(NC(=O)Nc3ccccc3)cc2C(=O)N([C@@H](C)CO)C[C@@H]1C,3%,8%,7,12%,6%
COC(=O)c1ccccc1NC(=O)c1nc(-c2ccc(Cl)cc2)n2c1CCCCC2,-16%,.,.,.,?
CCOC(=O)c1c(C)nc2c(c1-c1cc(OC)c(OC)c(OC)c1)C(=O)c1ccccc1-2,7%,-11%,?,-4%,-15%
COc1ccc(F)cc1-c1cc(C(=O)NCc2ccc(C(F)(F)F)cc2)[nH]n1,23µM*,?,-10,?,16µM*
CC(=O)Nc1ccc(OCC(O)Cn2cnc3ccccc32)cc1 (stereo unspecified),-22%,2%,-1,-6%,-20%
Nn1c(Cc2cccc3ccccc23)nnc1SCc1ccc(Cl)c(Cl)c1,-13%,?,-72*,?,-22%
CCOc1ccc(NCCC(O)c2ccc(F)cc2)cc1 (stereo unspecified),5%,6%,-17,0%,-17%
CCOc1ccccc1NC(=O)c1cc(-c2ccccn2)nc2ccccc12,21µM*,18%,?,0%,10µM*
CCCCn1c(N)c(N(CC(C)C)C(=O)CN(C)Cc2cccc(OC)c2)c(=O)[nH]c1=O,-12%,4%,-4,-1%,-21%
CCCN1CCN(C(=O)c2ccc(CS(=O)c3ccc(Br)cc3)o2)CC1 (stereo unspecified),?,1%,6,2%,-8%
O=C(C[n+]1cc(-c2ccc(Cl)cc2)n2c1CCC2)Nc1nc(-c2ccccc2)cs1,?,10%,?,-6%,5.8µM*
Cc1ccc(C)c(Nc2nn3c(=O)c4ccc(C(=O)N(C)Cc5ccccc5)cc4nc3s2)c1,9.2µM*,.,.,.,21µM*
Cc1cc(C)c(C)c(S(=O)(=O)N(C)CCc2ccccn2)c1C,?,0%,27,-1%,23µM*
Cc1cccc(C)c1Cn1c(C)c(C(=O)NCc2ccc(C#N)cc2)sc1=O,?,?,-8,?,18µM*
Cc1cnc(C(=O)OC(C(=O)c2c[nH]c3ccccc23)c2ccccc2)cn1 (stereo unspecified),-3%,4%,5,9%,-6%
CCn1cc(C(=O)N2CCN(c3cc(C)ccc3C)CC2)c(=O)c2cc(S(=O)(=O)N3CCCCC3)ccc21,-5%,.,.,.,-9%
COc1ccc(OCCOc2ccc(N(C)S(=O)(=O)c3ccccc3)cc2)cc1,?,-2%,-25,0%,?
O=c1[nH]c(C2CCN(S(=O)(=O)c3ccccc3)CC2)nc2c1nnn2Cc1cccc(Cl)c1,2%,?,-27,?,-16%
O=c1c2ccccc2nc(/C=C/c2ccc3c(c2)OCO3)n1CCCO,-4%,?,-56*,6.5µM*,?
Cc1cc(Cl)ccc1NC(=O)CCn1nc(C)c2c(C)n(-c3ccccc3)nc2c1=O,?,.,.,.,-23%
Cn1c(=O)c2c(nc(C3CC4C5CCC(C5)C4C3)n2C)n(C)c1=O (stereo unspecified),?,5%,-1,7%,16µM*
COc1ccc(CC(N)c2csc(Nc3ccc(C(=O)c4ccccc4)cc3)n2)cc1 (stereo unspecified),12µM*,?,-70*,?,9.2µM*
COc1ccc(-c2nc3c4ccccc4ccn3c2Cc2ccccc2C(F)(F)F)cc1OC,?,?,-24,?,16µM*
CCN1C(=O)[C@H]2[C@@H](c3ccc(C)cc3)N[C@]3(CCCN(Cc4ccco4)C3=O)[C@H]2C1=O,-27%,7%,21,-14%,?
CCN(CC(=O)NCc1cccs1)C(=O)c1ccc(OC)c(OC)c1,-3%,-5%,5,6%,-6%
O=C(c1cnn(-c2nccc(-c3ccccc3C(F)(F)F)n2)c1C1CC1)N1CCN(CCO)CC1,-11%[9.04 µM],.,.,.,-16%
COc1ccc(NC(=O)Cn2nnc3sc4c(c3c2=O)CCC(C)C4)c(OC)c1 (stereo unspecified),-27%,.,.,.,-16%
CCOc1ccccc1CNC(=O)c1ccc(NC(=O)N2CCSc3ncccc32)cc1,21µM*,.,.,.,15µM*

# High-throughput results from PubChem.
